# GDH-TPI counter: GDH-TPI coupling enzyme inhibitors, primary screen, artefact control for M. tuberculosis FBA inhibitor project, biochemical, absorbance, full deck. GDH-TPI coupled enzyme counterscreen, NADH absorbance. inhibition, % at 4.8 µM. actives 1.2% (n = 360,000); in the data active means inhibition above about 30%;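 further: 0% = DMSO wells and 100% = wells lacking the enzyme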
# Mtb FBA inh: Mtb FBA enzyme inhibitors, primary screen, biochemical, fluorescence, strain H37Rv; Fructose-bisphosphate aldolase (Mycobacterium tuberculosis (strain ATCC 25618 / H37Rv)), …; purified M. tuberculosis FBA, fluorescence read-out; inhibition, % at 1 µM; actives 2.3% (n = 360,000); in the data active means inhibition above about 27%;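 further: 0% = vehicle and 100% = reference inhibitor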
# Target sequence (P9WQA3 whole entry, looked up): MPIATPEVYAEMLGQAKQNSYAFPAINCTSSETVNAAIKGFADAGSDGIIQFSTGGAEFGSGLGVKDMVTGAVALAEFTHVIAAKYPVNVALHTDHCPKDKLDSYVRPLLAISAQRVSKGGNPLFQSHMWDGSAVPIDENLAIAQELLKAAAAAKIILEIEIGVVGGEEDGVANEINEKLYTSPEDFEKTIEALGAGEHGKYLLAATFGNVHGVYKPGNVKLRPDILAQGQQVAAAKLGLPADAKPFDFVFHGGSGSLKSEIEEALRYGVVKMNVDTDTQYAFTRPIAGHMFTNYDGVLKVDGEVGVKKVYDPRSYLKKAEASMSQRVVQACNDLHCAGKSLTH
# RecA intein inh: Mtb RecA intein splicing inhibitors, primary screen, biochemical, fluorescence, HTS | Protein RecA (Mycobacterium tuberculosis (strain ATCC 25618 / H37Rv)), P9WHJ3 | cell-free RecA intein splicing | inhibition, % (concentration not given with the values) | actives 0.75% (n = 290,000); in the data active means inhibition above about 30%;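 further: 0% = vehicle wells and 100% = reference inhibitor control wells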
# Mtb bLac sens: beta-lactam sensitization of Mtb H37Rv, H37Rv | AID 434955, 2010 | inhibition, % at 25 µM | actives 0.27% (n = 330,000) | M. tuberculosis H37Rv growth with meropenem, percent inhibition; call rule not given here;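 further: growth measured after seven days incubation then overnight dye step; 0% = bacteria only wells and 100% = bacteria with antibiotic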
# Rv3671c protease: Rv3671c serine protease inhibitors, primary screen, biochemical, fluorescence polarization, M. tuberculosis H37Rv | inhibition, % at 5.96 µM | actives 0.048% (n = 320,000) | AID 2606, 2010; in the data active means inhibition above about 38%;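 further: extracellular domain of Rv3671c used as enzyme; 0% = enzyme with DMSO and 100% = no enzyme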
# UGM FP inh: M. tuberculosis UGM enzyme inhibitors, primary screen, biochemical, fluorescence polarization, single point; inhibition, % at 10 µM; actives 0.06% (n = 320,000); purified UGM, fluorescence polarization probe displacement; AID 504406, 2011; in the data active means inhibition above about 10%, passing the limit was not always enough
# An asterisk follows results filed as active; x = no result shown; + = active, no number. Shown are actives, neighbours in structure and some others; about 4% of the full set was active somewhere.
SMILES,GDH-TPI counter,Mtb FBA inh,RecA intein inh,Mtb bLac sens,Rv3671c protease,UGM FP inh
Cc1cccc(N2CCN(C(=O)C3CCC(=O)N(Cc4ccccc4F)C3)CC2)c1C (stereo not given),13,2,-1,5,-6,-1
CCN(CC)c1ccc(C(=O)N/N=C(\C)c2ccc(OC)c(OC)c2)cc1,32*,-2,-3,-1,7,2
CN1CCN(C2=C(Cl)C(=O)N(C3CCCCC3)C2=O)CC1,0,-4,1,7,0,1
CN(C(=O)CCN1C(=O)/C(=C/c2ccccc2)SC1=S)C1CCS(=O)(=O)C1 (stereo not given),5,-1,0,0,-4,3
CCc1c(C)sc(NC(=O)Cc2ccccc2OC)c1C(=O)N1CCOCC1,-5,-1,-3,-1,0,0
Cc1cc(OCC(=O)NCc2ccncc2)c2c(C)c(C)c(=O)oc2c1,3,24,1,1,-2,-2
COc1ccc(-n2c(=S)[nH]c3cc(C(=O)Nc4ccc(C)c(F)c4)ccc3c2=O)c(OC)c1,11,1,4,83,-167,0
CCOC(=O)N1CCN(C(=O)c2cc3c(=O)n4cccc(C)c4nc3s2)CC1,9,16,-8,7,-9,-1
COc1ccc(/C=N/NC(=O)c2c(C)nc3ccccn23)cc1[N+](=O)[O-],38*,1,-1,-10,0,0
CCOC(=O)C1CCN(CC(=O)c2ccc(O)c(C)c2O)CC1,32*,8,-10,-1,-4,3
C(=Cc1cccnc1)c1ccncc1,1,-2,x,x,x,x
CCOC(=O)c1cc(-c2ccc(/C=C3/C(=O)N(c4ccc(C(=O)O)cc4)N=C3C)o2)ccc1Cl,1,-1,8,74,-1,2
O=C(/C=C\Nc1ccc(Br)cc1)c1cccnc1,35*,-6,-12,9,4,-3
N#Cc1nc(-c2cccc3ccccc23)oc1NCCN1CCOCC1,33*,122*,-5,64,3,-1
Cc1c(C#N)c(NC(=O)CCl)n(Cc2ccccc2)c1C,-5,3,44*,64,9,-3
CCc1nc2ccc(C(=O)NCCc3ccccn3)cn2c1N(CCC(C)C)CCN(C)C,11,4,x,x,x,x
Cc1ccc(S(=O)(=O)CCC(=O)OC2CC(C)OC2=O)cc1 (stereo not given),-3,2,x,2,6,2
CCOC(=O)c1sc2nc(C(C)C)c3c(c2c1N)CC(C)(C)OC3,4,6,1,63,-5,-1
N#Cc1nc(-c2ccc(Cl)cc2)oc1NCc1ccco1,7,175*,0,20,-15,-3
NC(N)=NN=C(c1ccc(F)cc1)c1ccc(C(F)(F)F)cc1,2,-2,x,x,x,x
CCOc1cc(/C=C2\C(=N)N3N=C(N4CCCCC4)SC3=NC2=O)ccc1OC(=O)c1ccco1,20,4,35*,74,11,-2
N#C/C(=C\c1ccc(O)c([N+](=O)[O-])c1)C(=O)NCc1ccccc1,44*,-12,4,4,2,1
COc1ccc(OC)c(-c2cc(C(=O)N3CCCc4ccccc43)no2)c1,34*,2,0,23,-1,0
Cn1c(=O)c2[nH]c(NN=Cc3cccc(Br)c3)nc2n(C)c1=O,37*,-3,x,x,x,x
CS(=O)(=O)c1cc(C(=O)O)cc(NCc2ccccc2)c1Oc1ccccc1,12,13,x,x,x,x
